Laboratory results reported in the supplement of paper PMC7184167.
Where a name gives a salt, the structure may show the parent alone.

System: replication-induced senescent mouse newborn dermal fibroblasts (NBF)
Assay: relative cell viability of senescent cells (fraction); higher = less killing of senescent cells
Settings: 1 µM; 3 days
Protocol: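 Replication-induced senescent newborn mouse skin fibroblasts (NBFs) in 24-well plates were treated with a Selleck FDA-approved drug library at 1 µM for 3 days.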

Row | Structure (SMILES) | relative cell viability
1 | C=CCNC1=C2C[C@@H](C)C[C@H](OC)[C@H](O)[C@@H](C)/C=C(\C)[C@H](OC(N)=O)[C@@H](OC)/C=C\C=C(/C)C(=O)NC(=CC1=O)C2=O [Tanespimycin (17-AAG)] | 0.966
2 | CC(=O)OCC(=O)[C@@]12N=C(C)O[C@@H]1C[C@H]1[C@@H]3CCC4=CC(=O)C=C[C@]4(C)[C@H]3[C@@H](O)C[C@@]12C [Deflazacort] | 1.04
3 | Cc1cccc(Nc2ccncc2S(=O)(=O)NC(=O)NC(C)C)c1 [Torsemide] | 0.965
4 | CCN(CC)CCNC(=O)c1c(C)[nH]c(/C=C2\C(=O)Nc3ccc(F)cc32)c1C [Sunitinib Malate] | 1.1
5 | Nc1nc(Cl)nc2c1ncn2[C@H]1C[C@H](O)[C@@H](CO)O1 [Cladribine] | 0.924
6 | Cc1ccc(NC(=O)c2ccc(CN3CCN(C)CC3)cc2)cc1Nc1nccc(-c2cccnc2)n1 [Imatinib Mesylate (STI571)] | 0.939
7 | CC(C(=O)O)c1cccc(C(=O)c2ccccc2)c1 (stereo not given) [Ketoprofen] | 0.757
8 | CC(C)OC(=O)C(C(=O)OC(C)C)=C1SC=CS1 [Malotilate] | 1.04
9 | CC1COc2c(N3CCN(C)CC3)c(F)cc3c(=O)c(C(=O)O)cn1c23 (stereo not given) [Ofloxacin] | 1
10 | O=c1[nH]c(=O)n([C@H]2C[C@H](O)[C@@H](CO)O2)cc1I [Idoxuridine] | 0.949
11 | Cc1cnc(C(=O)NCCc2ccc(S(=O)(=O)NC(=O)NC3CCCCC3)cc2)cn1 [Glipizide] | 0.23
12 | COc1c(N2C[C@@H]3CCCN[C@@H]3C2)c(F)cc2c(=O)c(C(=O)O)cn(C3CC3)c12 [Moxifloxacin HCl] | 1.03
13 | COc1cc2c(Oc3ccc(NC(=O)C4(C(=O)Nc5ccc(F)cc5)CC4)cc3F)ccnc2cc1OCCCN1CCOCC1 | 0.757
14 | CNC(=O)c1ccc2cc([C@@]3(O)CCn4cncc43)ccc2c1 [TAK-700 (Orteronel)] | 0.282
15 | NS(=O)(=O)c1cc2c(cc1Cl)N=CNS2(=O)=O [Chlorothiazide] | 0.952
16 | CS(=O)(=O)OCCCCOS(C)(=O)=O [Busulfan] | 1.03
17 | CN1C(C(=O)Nc2ccccn2)=C(O)c2ccccc2S1(=O)=O [Piroxicam] | 0.562
18 | CC(C)[C@H](O)C(=O)N[C@@H](C)C(=O)N[C@@H]1C(=O)N(C)CCc2ccccc21 | 0.981
19 | CNC(=O)c1cc(Oc2ccc(NC(=O)Nc3ccc(Cl)c(C(F)(F)F)c3)cc2)ccn1 [Sorafenib Tosylate] | 0.528
20 | Cc1ccnc2c1NC(=O)c1cccnc1N2C1CC1 [Nevirapine] | 1.02

Row | Structure (SMILES) | relative cell viability
21 | NC(=O)c1ncn([C@@H]2O[C@H](CO)[C@@H](O)[C@H]2O)c1N [AICAR (Acadesine)] | 1.02
22 | CC1(C)O[C@@H]2[C@@H](CO[C@@]3(COS(N)(=O)=O)OC(C)(C)O[C@@H]23)O1 [Topiramate] | 0.921
23 | CCCCC[C@H](O)/C=C/[C@H]1[C@H](O)CC(=O)[C@@H]1CCCCCCC(=O)O [Alprostadil] | 0.875
24 | CCOC(=O)C1=C(C)NC(C)=C(C(=O)OC)C1c1cccc(Cl)c1Cl (stereo not given) [Felodipine] | 1
25 | CC(=O)[C@H]1CC[C@H]2[C@@H]3CCC4=CC(=O)CC[C@]4(C)[C@H]3CC[C@]12C [Progesterone] | 0.968
26 | CCOc1ccccc1OCCN[C@H](C)Cc1ccc(OC)c(S(N)(=O)=O)c1 [Tamsulosin hydrochloride] | 1.1
27 | Nc1nc2ccc(OC(F)(F)F)cc2s1 [Riluzole] | 0.836
28 | O=C(O)C[C@H](O)C[C@H](O)/C=C/c1c(C2CC2)nc2ccccc2c1-c1ccc(F)cc1 [Pitavastatin Calcium] | 1.08
29 | O=C(c1ccccc1)c1ccc2n1CCC2C(=O)O (stereo not given) [Ketorolac] | 0.977
30 | CS(=O)(=O)CCNCc1ccc(-c2ccc3ncnc(Nc4ccc(OCc5cccc(F)c5)c(Cl)c4)c3c2)o1 | 0.746
31 | C#Cc1cccc(Nc2ncnc3cc(OCCOC)c(OCCOC)cc23)c1 [Erlotinib HCl (OSI-744)] | 0.672
32 | Cc1cn([C@@H]2C[C@@H](O)[C@H](CO)O2)c(=O)[nH]c1=O [Telbivudine] | 1
33 | NS(=O)(=O)Cc1noc2ccccc12 [Zonisamide] | 1.11
34 | CC(C)CN(C[C@@H](O)[C@H](Cc1ccccc1)NC(=O)O[C@H]1CCOC1)S(=O)(=O)c1ccc(N)cc1 [Amprenavir] | 1.06
35 | NCCCCCC(=O)O [(6-)ε-Aminocaproic acid] | 0.983
36 | c1ccc2[nH]c(-c3cscn3)nc2c1 [Thiabendazole] | 1.03
37 | CN1CCC(=C2c3ccccc3CCc3sccc32)CC1 [Pizotifen Malate] | 0.0212
38 | Nc1nc(F)nc2c1ncn2[C@@H]1O[C@H](CO)[C@@H](O)[C@@H]1O [Fludarabine] | 0.0671
39 | Cc1ccc(Nc2nccc(N(C)c3ccc4c(C)n(C)nc4c3)n2)cc1S(N)(=O)=O | 1.05
40 | COc1cc(/C=C/C(=O)CC(=O)/C=C/c2ccc(O)c(OC)c2)ccc1O [Curcumin] | 0.768
